Experimental findings from PubChem BioAssay AID624488 (Broad Institute, 2012) are described below.

Results with a measured potency or affinity are listed apart. Calls of active or inactive are those of the source.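 Rule for the calls: active = compounds that lower cell ATP signal, with a fitted half-maximal concentration within a set limit; inconclusive = flat curve with moderate signal loss, or poor fit; inactive = the rest.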

The nature of this assay: A375 melanoma cell cytotoxicity, dose response, counter-screen for MITF inhibitor project, CellTiter-Glo luminescence, dry powder, set 6 (AID 624488). The settings on record: A375 viability, CellTiter-Glo ATP luminescence, 24 h; series mostly up to 35 µM. A general note: Counterscreens check selectivity or assay interference.
`O=C1C(NS(=O)(=O)c2ccccc2)=C(c2ccccc2)C(=O)c2ccccc21`: the outcome was inactive.

As to `NC1=C(NS(=O)(=O)c2cccs2)C(=O)c2ccccc2C1=O`, the call was inactive.

Consider `CNC1=CC(=O)c2ccccc2C1=O`, for which the compound was called inactive.

For `NC1=C(NS(=O)(=O)c2ccc(Br)cc2)C(=O)c2ccccc2C1=O`, the result was inactive.

In the case of `O=C1C=C(NS(=O)(=O)c2ccc(Br)cc2)C(=O)c2ccccc21`, the result was inactive.

Consider `NC1=C(NS(=O)(=O)c2ccc(Br)s2)C(=O)c2ccccc2C1=O`, for which the call was inactive.

With `O=C1C=C(NS(=O)(=O)c2cccs2)C(=O)c2ccccc21`, the outcome was inactive.

With `O=C1C=C(NS(=O)(=O)c2ccccc2)C(=O)c2ccccc21`, the compound was classed as inactive.
